Most compounds without a hit are left out; they make up all but 5.4% or so of the library.
Calb FLC – affects C. albicans growth with fluconazole; C. albicans CaCi-2 (fluconazole-resistant clinical isolate) + fluconazole, Alamar Blue growth, 48 h; growth inhibition, % (no concentration beside the values); 300,000 tested, 0.57% active;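 active = growth inhibition above about 58% in most replicates, limit read from the data, passing the limit was not always enough; inconclusive = exactly half the replicates above a set limit; inactive = most replicates below a set limit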;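 also: all wells also contain fluconazole at 8 µg/ml as a sub-toxic cotreatment; 0% = median of DMSO wells and 100% = median of geldanamycin control wells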
Beta apoptosis – beta cell apoptosis inhibition; protection from apoptosis, % (no concentration beside the values); 300,000 tested, 0.8% active; AID 435005; INS-1E cytokine-induced death, ATP luminescence, 48 h; percent of positive-control rescue, neutral wells zero;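 active = Every replicate reaches about 75%, or at least half do and their mean reaches it too, limit read from the data; inconclusive = At least half of replicates reach the limit but their mean does not; inactive = Under half of replicates reach the limit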;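 also: 0% = cytokine-treated negative control wells and 100% = positive control rescue; higher means more ATP so stronger rescue from cytokine killing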
CSC inhib – blocks cancer stem cells. cancer stem cell-like cells viability, luminescence. inhibition, % at 7.5 µM. AID 2717. 300,000 tested, 1.1% active; in the data active = inhibition above about 75%; inconclusive = no clear call, values can overlap the other calls; tested in HMLE shEcad cells
SKKanGAS inh – blocks kanamycin growth of S. pyogenes SKKanGAS strain. BacTiter-Glo, 6 h. inhibition, % at 7.5 µM. 300,000 tested, 1.3% active. AID 1662;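 active = mean replicate score, as percent of positive control median, at least 50; inconclusive = mean below 50 but one replicate at or above 50; inactive = mean and every replicate below 50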;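 also: strain carries kanamycin resistance gene driven by streptokinase promoter and grows in 40 µg/ml kanamycin; loss of luminescence reflects streptokinase promoter inhibition or plain growth inhibition; 0% = median of DMSO wells and 100% = positive control at its reference dose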
MPTP inh – permeability transition pore inhibition; isolated mouse mitochondria, Ca2+ swelling absorbance, 30 min; inhibition, % at 10 µM; 360,000 tested, 1.4% active;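 active = inhibition of 50% or more, scaled per plate between neutral and stimulator controls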;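 also: 0% = DMSO wells given calcium and 100% = 1 mM EGTA wells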
Mdm2 MdmX PPI – inhibitors of human Mdm2/MdmX interaction. O15151+Q00987. SaOS-2 split-luciferase Mdm2/MdmX complementation, luminescence. inhibition, % at 8 µM. 330,000 tested, 3% active. AID 485346;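 active = inhibition of at least 50% at 8 µM in the primary screen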
Mdm2-MdmX conf – confirmation of human Mdm2/MdmX interaction inhibitors; AID 489028; inhibition, % at 8 µM; 10,000 tested, 55% active; Mdm2-MdmX binding, luminescent assay; shares compounds with Mdm2 MdmX PPI; in the data active = inhibition above about 40%
Full FLuc ctr – counter-screen for Mdm2/MdmX inhibitors: full-length luciferase | shares compounds with Mdm2 MdmX PPI | SaOS-2 full-length luciferase counterscreen, luminescence | inhibition, % at 8 µM | 6,200 tested, 77% active;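 active = mean inhibition at 8 µM reaching about 37%, which flags the compound as non-specific, limit read from the data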;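 also: p53-null SaOS-2 cells with luciferase driven by a doxycycline-inducible promoter; compound on cells about two nights before reading with doxycycline added after day one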
Rh123 counter – Rhodamine 123 counter-screen of mitochondrial pore hits; shares compounds with MPTP inh; isolated mitochondria, membrane potential, Rhodamine 123 fluorescence; inhibition, % at 10 µM; 5,000 tested, 78% active; AID 624504; in the data active = inhibition above about 22%;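 also: 0% = DMSO vehicle and 100% = positive control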
MPTP abs DR – dose response confirmation of mitochondrial permeability transition pore inhibitors | AID 651561 | IC50, µM | shares compounds with MPTP inh | isolated mitochondria swelling, absorbance | 780 tested, 58% active; in the data active = IC50 below about 20 µM
MPTP cs DR – MPTP inhibitor counter-screen activity, dose response; shares compounds with MPTP inh; isolated mitochondria counterscreen, fluorescence read-out; IC50, µM; 780 tested, 49% active; AID 651564; in the data active = IC50 below about 80 µM
* marks the source's active call; other numbers are inactive results; u = inconclusive; x = not tested or not shown.

SMILES | Calb FLC | Beta apoptosis | CSC inhib | SKKanGAS inh | MPTP inh | Mdm2 MdmX PPI | Mdm2-MdmX conf | Full FLuc ctr | Rh123 counter | others
Brc1ccc2ncnc(NCc3ccccc3)c2c1 | -2 | 56 | -10 | -3 | 59* | 84* | 81* | 53* | 88*
O=C(NCc1nc(-c2ccc(C(F)(F)F)cc2)no1)Nc1ccc(OC(F)(F)F)cc1 | 3 | 0 | 109* | 24 | 78* | 89* | 28 | x | 74*
O=C(O)c1cnn(-c2nc(-c3cccc(F)c3)cs2)c1C(F)(F)F | 11 | -5 | -5 | 0 | 1 | -20 | x | x | x
OC(COc1ccc(CNCCc2ccc(C(F)(F)F)cc2)cc1)CN1CCCCC1 (configuration not stated) | -11 | 6 | 16 | 16 | 67* | 100* | 99* | 53* | -11
Cc1ccc(C(=O)Nc2cccc(-c3ccc(N4CCOCC4)nn3)c2)cc1 | 20 | 7 | -2 | -3 | 0 | -36 | x | x | x
O=C1NC[C@H](CC2CCCCC2)N(CCc2cccc3ccccc23)C1=O | x | x | x | x | 0 | x | x | x | x
CCOc1ccc(CN(C)CC(O)COC(c2ccc(OC)cc2)c2ccc(OC)cc2)cc1 (configuration not stated) | 1 | 0 | -4 | 11 | 67* | 59* | 29 | x | 0 | MPTP abs DR=15*;MPTP cs DR=48*
O=C(Nc1ccc(Cl)c(Cl)c1)Nc1ccc(N2CCCC2)c(S(=O)(=O)Nc2ccccc2Cl)c1 | 1 | 12 | 60 | 28 | 100* | 93* | 95* | 21 | 49*
CC(C)Cn1c(N)c(C(=O)CSc2ccc3c(c2)OCCO3)c(=O)n(C)c1=O | 5 | 94* | -5 | 3 | 99* | 52* | 55* | 41* | 86*
COc1cccc(CN2CCN(Cc3cccc(Oc4ccccc4)c3)CC2)c1OC | -11 | -7 | 31 | -4 | 3 | 0 | x | x | x
O=C(Nc1ccc(OCC(F)(F)C(F)F)c(C(F)(F)F)c1)c1ccccc1O | 7 | 122* | 1 | 81* | 106* | 94* | 92* | 28 | 77*
Cc1noc(-c2ccc(C(F)(F)F)cc2)c1NC(=O)Nc1ccc(Cl)cc1 | -7 | 105* | 52 | 33 | 75* | 95* | 76* | 24 | 72*
O=C(Nc1ncc(Cc2cc(Cl)ccc2Cl)s1)c1ccc([N+](=O)[O-])cc1 | -2 | 27 | 40 | 43 | 51* | 59* | 33 | x | -4 | MPTP abs DR=>100;MPTP cs DR=<2.5*
CCCc1ccc(C2C3=C(CC(C)(C)CC3=O)NC3=C2C(=O)c2ccccc23)cc1 (configuration not stated) | 105* | 35 | 89* | 26 | 81* | 76* | -2 | x | 52*
CCOC(=O)Cn1c(-c2ccccc2)cc(SC)c(C#N)c1=O | 1 | -10 | -17 | 4 | 1 | 0 | x | x | x
O=C(Nc1ccc(Cl)c(Cl)c1)Nc1ccc(Br)cc1F | -3 | x | 92* | 27 | 100* | 95* | 93* | 35 | 74*
COCc1[nH]nc2c1C(c1ccnc3ccccc13)C(C#N)=C(N)O2 (configuration not stated) | 1 | -7 | -8 | -6 | -2 | 10 | x | x | x
CCN1CCN(C(=O)c2ccc3c(c2)c(C)c(C)n3Cc2ccccc2)CC1 | 3 | -13 | 53 | 0 | 0 | 13 | x | x | x
CC(=O)c1sc(NC(=O)C2CC(=O)N(Cc3ccccc3)C2)nc1-c1ccccc1 (configuration not stated) | 2 | -4 | -25 | -2 | -1 | 15 | x | x | x
COc1ccc(CCNC(=O)CS(=O)Cc2nc(-c3ccc(C)cc3)oc2C)cc1OC (configuration not stated) | -5 | -1 | -5 | 8 | 0 | -4 | x | x | x
N#C/C(=C/c1ccc(Sc2nc3ccccc3[nH]2)o1)c1cccc(Br)c1 | 4 | 1 | 60 | 5 | 84* | 60* | 12 | x | 98*
CCCCOc1ccc(C(=O)NCC(=O)N2CCN(C/C=C/c3ccccc3)CC2)cc1 | x | x | x | x | 1 | x | x | x | x

Source: PubChem BioAssay
